These results are taken from PubChem BioAssay.

The source made the active and inactive calls.

A short description of assay [1]: optical density shifts of acrAB sulA E. coli – strain DRC41, OD650, 48 h, E. coli filamentation inducer project, primary screen (AID 1152).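 Further: E. coli MC1000 strain DRC41 lacking acrAB efflux pump and sulA.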 The conditions noted are these: higher = more signal, called active from +8 up or from −8 down.
A short description of assay [2]: probe aLefty1 binding on compound microarray – biochemical, small-molecule microarray, 635/667 nm fluorescence, primary screen (AID 1153).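 Further: score merges spot fluorescence with signal-to-noise ratio from the scanned slide images.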 Particulars: higher = more signal.
A short description of assay [3]: plasmodial surface anion channel blockers, osmotic lysis – cell-based, P. falciparum Indochina, OD700, 1 h, primary screen (AID 1154). Particulars: P. falciparum Indochina infected RBC osmotic lysis, higher = more signal, called active from +8 up or from −8 down.
The nature of assay [4]: plasmodial surface anion channel blockers, osmotic lysis – cell-based, P. falciparum Indochina, OD700, 2 h, primary screen (AID 1155).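 Further: lysis reports solute entry through the parasite surface anion channel PSAC.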 The conditions noted are these: P. falciparum Indochina infected erythrocytes, higher = more signal, called active from +8 up or from −8 down.
Assay [5] can be described thus: changes in parasitized red cell lysis, either direction – P. falciparum Indochina, OD700, 3 h, PSAC antagonist project, primary screen (AID 1156). The conditions noted are these: P. falciparum-infected erythrocytes, osmotic lysis, higher = more signal, called active from +8 up or from −8 down.
Assay [6] in a line: plasmodial surface anion channel blockers, osmotic lysis – cell-based, P. falciparum Indochina, OD700, 18 h, primary screen (AID 1157). Particulars: P. falciparum Indochina infected erythrocytes, osmotic lysis OD700, 18 h; higher = more signal, called active from +8 up or from −8 down.
The nature of assay [7]: S6 kinase pathway phospho-S6 level changes – cell-based, A549, cytoblot, luminescence, serum-stimulated, primary screen (AID 1158).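 Further: serum-stimulated A549 lung adenocarcinoma cells; signal is phosphorylated S6 detected by cytoblot immunostaining with HRP secondary.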 Particulars: 5 h, higher = more signal.
The target of assay [8] is NADPH oxidase 2 (Homo sapiens) (UniProt P04839). The assay can be described thus: compounds shifting NOX2 Amplex Red fluorescence – cell-based, HEK293-NOX2, PMA-stimulated, NOX inhibitor project, primary screen (AID 1159). Further: test concentration not given here. Particulars: 45 min, higher = more signal, called active from +8 up or from −8 down.
NADPH oxidase 2 (Homo sapiens), sequence (P04839 whole entry, looked up): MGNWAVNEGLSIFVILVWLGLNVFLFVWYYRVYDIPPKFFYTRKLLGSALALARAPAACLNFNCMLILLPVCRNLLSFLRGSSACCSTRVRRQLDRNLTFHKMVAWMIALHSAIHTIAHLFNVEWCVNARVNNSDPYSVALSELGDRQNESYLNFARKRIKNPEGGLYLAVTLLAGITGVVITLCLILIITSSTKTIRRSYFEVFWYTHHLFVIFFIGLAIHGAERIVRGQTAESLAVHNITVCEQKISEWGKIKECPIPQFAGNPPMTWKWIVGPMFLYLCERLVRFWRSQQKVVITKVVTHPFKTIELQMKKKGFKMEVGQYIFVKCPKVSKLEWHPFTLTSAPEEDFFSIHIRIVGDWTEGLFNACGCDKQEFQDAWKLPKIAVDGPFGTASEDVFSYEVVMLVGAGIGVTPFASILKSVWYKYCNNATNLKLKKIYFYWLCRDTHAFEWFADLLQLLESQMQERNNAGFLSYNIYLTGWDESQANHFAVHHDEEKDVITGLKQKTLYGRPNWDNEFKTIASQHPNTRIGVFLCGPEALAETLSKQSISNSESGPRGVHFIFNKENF
Assay [9] concerns the target NADPH oxidase 4 (Homo sapiens) (UniProt Q9NPH5). The assay can be described thus: compounds shifting NOX4 Amplex Red fluorescence – cell-based, HEK293-NOX4, tetracycline-induced, NOX inhibitor project, primary screen (AID 1160). Particulars: HEK293-NOX4, Amplex Red H2O2 fluorescence, 45 min; higher = more signal, called active from +8 up or from −8 down.
The target of assay [10] is NADPH oxidase 5 (Homo sapiens) (UniProt Q96PH1). The assay can be described thus: compounds shifting NOX5 Amplex Red fluorescence – cell-based, HEK293-NOX5, NOX inhibitor project, primary screen (AID 1161). Particulars: HEK293-NOX5, ionomycin, 45 min, higher = more signal.
NADPH oxidase 5 (Homo sapiens), sequence (Q96PH1 whole entry, looked up): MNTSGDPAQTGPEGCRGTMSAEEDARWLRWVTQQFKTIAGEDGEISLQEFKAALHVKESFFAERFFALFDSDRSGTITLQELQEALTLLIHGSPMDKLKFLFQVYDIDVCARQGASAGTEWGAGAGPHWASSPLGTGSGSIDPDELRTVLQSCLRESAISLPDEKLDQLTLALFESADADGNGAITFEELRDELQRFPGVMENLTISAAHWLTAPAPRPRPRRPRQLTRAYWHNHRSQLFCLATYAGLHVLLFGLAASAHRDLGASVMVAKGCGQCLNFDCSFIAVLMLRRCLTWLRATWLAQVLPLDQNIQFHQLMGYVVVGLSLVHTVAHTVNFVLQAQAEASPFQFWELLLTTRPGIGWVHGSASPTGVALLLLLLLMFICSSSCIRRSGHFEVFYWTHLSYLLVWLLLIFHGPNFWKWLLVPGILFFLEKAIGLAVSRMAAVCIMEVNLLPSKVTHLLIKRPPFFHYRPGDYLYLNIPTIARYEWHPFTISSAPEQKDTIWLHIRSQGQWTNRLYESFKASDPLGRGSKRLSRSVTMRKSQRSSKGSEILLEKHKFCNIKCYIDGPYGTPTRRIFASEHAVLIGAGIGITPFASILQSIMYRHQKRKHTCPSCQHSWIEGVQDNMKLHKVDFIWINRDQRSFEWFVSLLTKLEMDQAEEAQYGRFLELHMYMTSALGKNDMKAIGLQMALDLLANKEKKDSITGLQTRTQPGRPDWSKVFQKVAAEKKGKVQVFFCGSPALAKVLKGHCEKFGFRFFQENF

NADPH oxidase 4 (Homo sapiens), sequence (Q9NPH5 whole entry, looked up): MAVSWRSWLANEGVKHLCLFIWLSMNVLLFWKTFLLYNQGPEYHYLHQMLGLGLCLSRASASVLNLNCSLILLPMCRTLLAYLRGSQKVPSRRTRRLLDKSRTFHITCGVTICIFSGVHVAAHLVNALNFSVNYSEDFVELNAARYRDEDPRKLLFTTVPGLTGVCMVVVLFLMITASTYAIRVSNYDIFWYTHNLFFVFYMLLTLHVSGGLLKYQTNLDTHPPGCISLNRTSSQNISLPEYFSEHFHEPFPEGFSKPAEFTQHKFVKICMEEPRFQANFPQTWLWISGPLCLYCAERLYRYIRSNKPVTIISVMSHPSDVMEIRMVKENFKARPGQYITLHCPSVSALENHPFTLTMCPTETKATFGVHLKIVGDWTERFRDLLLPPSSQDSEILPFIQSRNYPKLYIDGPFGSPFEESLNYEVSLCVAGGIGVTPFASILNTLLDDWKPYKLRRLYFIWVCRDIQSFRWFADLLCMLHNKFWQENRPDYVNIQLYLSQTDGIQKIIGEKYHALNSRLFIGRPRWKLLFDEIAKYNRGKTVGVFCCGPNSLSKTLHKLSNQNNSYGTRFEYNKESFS

With `CC(C)(C)OC(=O)CC[C@@]1(C(=O)NCc2ccccc2)N=C(c2ccc(OCCCO)cc2)O[C@@H]1c1ccccc1N=[N+]=[N-]`, the z-score in assay [1] is 0.775 (inactive); in [3], 33.2 (active); in assay [4] it was 30 (active); in assay [5] it was 4.99 (inactive); in assay [6], 6.74 (inactive); in assay [7], 0.787. Further, the z-score was -1.8 (inactive) in assay [8], 0.457 (inactive) in assay [9] and -1.86 in assay [10]. Besides, the composite z-score in assay [2] stood at 0.347.

As to `CCCC[C@@H](O)C1=C(COc2ccccc2)C[C@H]2C(=O)N(C)C(=O)[C@H]2[C@H]1CO`, the z-score in [1] is 2.41 (inactive); in assay [3], 4.68 (inactive); in assay [4], -0.35 (inactive); in assay [5] it was 0.241 (inactive); in assay [6] it was -1.53 (inactive); in assay [7], 1.56. In addition, the z-score in assay [8] is -0.69 (inactive); in [9] it was 0.449 (inactive); in assay [10], 0.187. In [2], this compound showed a composite z-score of -0.274.

Consider `C=C(C)c1cc2c(c(CCCCCC)n1)[Si](C(C)C)(C(C)C)OC2`, for which the z-score in assay [1] is -0.959 (inactive); in assay [3], 1.18 (inactive); in assay [4], 0.7 (inactive); in assay [5] it was -0.0223 (inactive); in assay [6], 0.778 (inactive); in assay [7], 0.202. Further, the z-score is -1.98 (inactive) in assay [8], -0.933 (inactive) in assay [9] and -2.92 in [10]. For the same compound, in assay [2], the composite z-score was -0.245.

Turning to `NCCCCCNC(=O)[C@@H]1C[C@@H]2C(=O)NCC(=O)N2[C@@H]1c1cccc(OCCO)c1`, the z-score was 1.81 (inactive) in [1]; 2.11 (inactive) in assay [3]; 0.282 (inactive) in assay [4]; -0.874 (inactive) in assay [5]; 0.154 (inactive) in [6]; 0.121 in assay [7]. In addition, the z-score in assay [8] was 1.44 (inactive); in assay [9] it was -0.373 (inactive); in assay [10], 2.89. The composite z-score in assay [2] stood at 0.165.

Take `C=CCNC(=O)[C@@H]1[C@H]2C(=O)O[C@H](c3ccccc3)[C@H](c3ccccc3)N2[C@H](c2ccc(O)cc2)[C@@]12C(=O)N(C(=O)OCCOC)c1ccc(C#CC3(O)CCCCCC3)cc12`: the z-score in assay [1] was 2.23 (inactive); in assay [3], 0.776 (inactive); in assay [4], -0.353 (inactive); in assay [5] it was 0.469 (inactive); in [6], 0.682 (inactive); in assay [7], 0.305. Besides, the z-score in [8] is -0.00516 (inactive); in assay [9] it was 0.395 (inactive); in assay [10], 0.849. Besides, the composite z-score in [2] was -0.639.

With `COc1cccc(/C=C/C=O)c1`, the z-score is 1.46 (inactive) in assay [1]; 0.206 (inactive) in assay [3]; -0.11 (inactive) in assay [4]; -0.648 (inactive) in [5]; -0.0641 (inactive) in [6]; 0.0159 in [7]. For the same compound, the z-score in assay [8] is -0.759 (inactive); in [9], -0.228 (inactive); in [10] it was 0.985. In assay [2], this compound registered a composite z-score of 0.212.

Turning to `O=C1C=C(c2ccccc2)C(=O)c2ccc([C@H]3Oc4ccccc4S(=O)(=O)N4CCC[C@@H]34)cc21`, the z-score in assay [1] was 0.864 (inactive); in assay [3], 2.45 (inactive); in assay [4], 0.0567 (inactive); in [5], -0.37 (inactive); in assay [6], -0.236 (inactive); in [7] it was 0.208. The z-score in assay [8] is 0.398 (inactive); in [9], -5.41 (inactive); in assay [10] it was -6.41. The compound further showed a composite z-score in [2] of -0.08.

For the compound `COC(=O)c1ccc([C@H](NC(=O)c2ccco2)[C@]2(C)C[C@H]2C2CCCCC2)cc1`, the z-score is -2.39 (inactive) in [1]; 16.4 (active) in assay [3]; 2.52 (inactive) in assay [4]; 1.33 (inactive) in assay [5]; 1.3 (inactive) in assay [6]; -0.357 in [7]. The values for the z-score in assay [8], in assay [9] and in assay [10] were -0.803 (inactive), -2.56 (inactive) and 0.289, respectively. For the same compound, in assay [2], the composite z-score came out at 0.527.

For the compound `C[C@@H]1NC(=O)[C@@]23C(=O)N[C@@H](Cc4ccccc4)C2[C@H](C)[C@@]2(C)O[C@H]2C3/C=C/C/C=C\CNC(=O)[C@@H]2CCCN2C1=O` (stereo not given in full), the z-score in assay [1] is -0.906 (inactive); in assay [3] it was 0.518 (inactive); in assay [4] it was -0.0429 (inactive); in assay [5], -1.12 (inactive); in assay [6], -0.161 (inactive); in [7] it was 0.0613. Also, the figures for the z-score in assay [8], in assay [9] and in assay [10] were -0.0487 (inactive), 0.581 (inactive) and -2.64, respectively. Further, in [2], the composite z-score is -0.147.

On to `O=C1OCCC/C=C\[C@H]2OC34C=CCN(CCN5CCOCC5)C(=O)[C@H]3N(CCCCCCO)C(=O)[C@@H]4C12` (stereo not given in full), for which the z-score in assay [1] was 1.76 (inactive); in assay [3] it was 3.78 (inactive); in assay [4], -0.652 (inactive); in [5], 0.752 (inactive); in assay [6], -0.774 (inactive); in assay [7], 1.66. Also, the z-score was 0.752 (inactive) in [8], -0.153 (inactive) in [9] and 1.9 in [10]. This compound also displayed a composite z-score in [2] of 0.369.

For the compound `COc1cc(OC)c(C(O)C2C=CC3C(=O)N(c4ccccc4)C(=O)C3N2Nc2ccccc2)cc1Br` (stereo not given), the z-score is -0.789 (inactive) in [1]; 20.2 (active) in assay [3]; 5.27 (inactive) in assay [4]; 0.508 (inactive) in [5]; 2.03 (inactive) in [6]; -0.543 in assay [7]. Also, the values for the z-score in [8], in assay [9] and in assay [10] were -1.61 (inactive), -4.38 (inactive) and -2.38, respectively. This compound yielded a composite z-score in assay [2] of 0.0834.
